Test results from the supplement of paper PMC4166925.
± gives the standard deviation of the averaged measurements. Whole data set: some 33,000 sequences, median “E-score (dimensionless, -0.5 to 0.5)” near -0.049, cut for the highest 2% near 0.37. The sample holds the highest values, similar sequences and a random draw of the others, so the mix is not that of the screen.

test system: T1, PmTbr T-box DNA-binding domain (GST fusion); experiment: PBM E-score of 8-mer (E-score (dimensionless, -0.5 to 0.5)); Tbr is Tbrain of the sea star Patiria miniata (Pm) or the sea urchin Strongylocentrotus purpuratus (Sp); higher = stronger binding preference; details: the construct has about 5 more residues each side
T1 sequence: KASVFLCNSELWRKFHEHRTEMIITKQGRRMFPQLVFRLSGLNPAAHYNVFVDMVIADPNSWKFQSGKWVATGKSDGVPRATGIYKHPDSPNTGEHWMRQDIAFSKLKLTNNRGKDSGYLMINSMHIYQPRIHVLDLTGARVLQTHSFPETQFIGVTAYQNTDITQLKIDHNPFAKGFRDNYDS
Summary of the method: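 Primer extension turned Universal Agilent oligonucleotide arrays double-stranded. They were incubated with 200 nM protein in PBS (pH 7.5); the protein was a GST-fused Tbr T-box DNA-binding domain expressed in BL21 E. coli at 20 °C and purified on glutathione. Every ungapped 8-mer was scored from the scanned, quantified probe intensities, and the Universal PBM Analysis Suite gave each an enrichment E-score averaged over duplicate arrays.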

Point of comparison: CTGGTGTC, “PBM E-score of 8-mer” value 0.341 ± 0.023. Against it:
- AACAAGCT — lower, -0.168 ± 0.035
- TAGAACGA — lower, -0.136 ± 0.028
- GCATAGTA — lower, -0.202 ± 0.024
- AGCACTTC — within error, 0.313 ± 0.012
- AACACTTG — higher, 0.408 ± 0.0044
- ATCACTTG — lower, 0.216 ± 0.045
- ATCACTTC — lower, 0.293 ± 0.015
- AACACTTA — higher, 0.42 ± 0.019
- ATCACTTA — lower, 0.194 ± 0.042
- AACACTAG — within error, 0.275 ± 0.056
- CGCACTTA — lower, 0.293 ± 0.022
- CACACTGA — lower, 0.2581 ± 0.00048
- CACACTTA — higher, 0.4445 ± 0.0038
- AACACTGA — lower, 0.182 ± 0.069
- AACACTTC — higher, 0.442 ± 0.014
- AGGACCGG — lower, -0.31 ± 0.028
- TGGCTGAA — lower, -0.23 ± 0.083
- CAGACCCA — lower, -0.0557 ± 0.00088
- AATGGCGA — lower, 0.163 ± 0.021
- TGCCATAA — lower, 0.0817 ± 0.098
- GAAGATCC — lower, -0.101 ± 0.034
- CCCTGGGA — lower, -0.131 ± 0.0026
- CACACTGC — lower, 0.168 ± 0.039
- CACACTTC — higher, 0.445 ± 0.005
- CCCACTTC — lower, 0.1799 ± 0.00066
- GACACTTA — higher, 0.3962 ± 0.0036
- GACACTGA — lower, 0.157 ± 0.016
- GCCACTTA — lower, 0.232 ± 0.021
- GAGTCTAC — lower, -0.282 ± 0.068
- GGTCGACC — lower, -0.253 ± 0.033
- GTGATAGA — within error, 0.297 ± 0.042
- CGTCGACA — lower, 0.26 ± 0.031
- AGTCGACA — lower, 0.253 ± 0.013
- TGTCGACA — within error, 0.371 ± 0.0078
- ACATTTGA — lower, 0.038 ± 0.044
- AATGACGG — lower, -0.0819 ± 0.0024
- ACAGCGCG — lower, 0.258 ± 0.0087
- TGTGAGAA — higher, 0.43 ± 0.0057
- AGTGAGAA — higher, 0.421 ± 0.025
- GGTGAGAC — higher, 0.3824 ± 0.0024
- TGAGAGAA — lower, 0.0636 ± 0.079
- TCTGAGAA — lower, -0.135 ± 0.0068
- AGTGAGAG — within error, 0.312 ± 0.022
- AGTGAGAT — lower, 0.287 ± 0.016
- GGTGAGAA — higher, 0.4754 ± 0.0012
- CGTGAGAC — lower, 0.258 ± 0.044
- AGTGAGAC — lower, 0.251 ± 0.023
- GGTGAGGA — within error, 0.364 ± 0.018
- CGTGAGAA — within error, 0.349 ± 0.039
- ACCTTCCA — lower, 0.0703 ± 0.049
- AAACAGGG — lower, -0.081 ± 0.025
- AATTCATC — lower, -0.0277 ± 0.0079
- CCCCCAGA — lower, -0.116 ± 0.043
- ACCAAAAA — lower, -0.124 ± 0.021
- GCTTGTAA — lower, -0.0775 ± 0.029
- CGAGGAGC — lower, -0.0722 ± 0.028
- CTAGTCAC — lower, 0.0813 ± 0.05
- TATCTACA — lower, -0.0338 ± 0.029
- AATTCGCA — within error, 0.339 ± 0.032
- CGGTGATA — lower, 0.187 ± 0.0068
- ACGTGATG — lower, 0.137 ± 0.028
- AGGTGATC — lower, 0.219 ± 0.0025
- AGGTGATG — higher, 0.4179 ± 0.0014
- AGGTGATA — higher, 0.468 ± 0.0054
- GGGTGATA — within error, 0.368 ± 0.0085
- AACAACTG — lower, 0.236 ± 0.0091
- CGACGCAC — lower, -0.0252 ± 0.048
- AGTGCTTC — lower, -0.15 ± 0.097
- CGAATGGC — lower, 0.0367 ± 0.0062
- AACCGCAT — lower, -0.147 ± 0.042
- AATTCATA — lower, -0.105 ± 0.05
- AAGCGTGG — lower, 0.0213 ± 0.089
- AGGCGTGA — higher, 0.4805 ± 0.00059
- AAGCGTGT — lower, 0.235 ± 0.017
- CGGCGTGA — within error, 0.327 ± 0.0041
- GGGCGTAA — lower, 0.118 ± 0.012
- AAGCGTGA — higher, 0.401 ± 0.018
- AGGCGTGC — lower, 0.158 ± 0.011
- GGGCGTGA — higher, 0.429 ± 0.0092
- AGGCGTGG — lower, 0.265 ± 0.016
- ACGCGTGC — lower, 0.14 ± 0.034
- ACGCGTGA — higher, 0.38 ± 0.012
- GCGCGTGA — within error, 0.322 ± 0.0044
- CATTGCCG — lower, 0.0765 ± 0.039
- TTAAGAAA — lower, -0.165 ± 0.066
- AATACTCT — lower, -0.111 ± 0.064
- CCGAGGGA — lower, -0.236 ± 0.0027
- ACGTTCAC — lower, 0.227 ± 0.06
- CAATCGCG — lower, 0.269 ± 0.026
- AATGCTGG — lower, -0.209 ± 0.026
- TAGGGTAA — lower, -0.0929 ± 0.022
- ATACTGAA — lower, -0.116 ± 0.013
- CACGCAAC — lower, 0.024 ± 0.02
- CATAGTAG — lower, -0.286 ± 0.031
- GATAACCC — lower, 0.0272 ± 0.031
- GTTAGGCA — lower, -0.0852 ± 0.013
- GCGTTAAC — within error, 0.275 ± 0.056
- CATTAAGG — lower, -0.136 ± 0.13
- AGGCGTCA — higher, 0.4194 ± 0.0035
- AGGCGTCG — within error, 0.353 ± 0.029
- CGGCGTCA — lower, 0.219 ± 0.03
- ACCTTATA — lower, 0.221 ± 0.084
- ATGAGCAG — lower, -0.0322 ± 0.034
- ATGGTGTA — lower, 0.104 ± 0.021
- ATGGTGCG — lower, 0.187 ± 0.036
- ATGGTGTC — within error, 0.383 ± 0.02
- ATGGTGGC — within error, 0.271 ± 0.056
- ATGGTGTG — higher, 0.383 ± 0.0049
- CAGTAGAC — lower, -0.0988 ± 0.05
